From PubChem
An excerpt weighted towards active compounds, which were near 18% of everything screened.
VDR inhibitor: blocks the human vitamin D receptor; P11473; VDR-SRC2-3 peptide fluorescence polarization, 2 h; Potency, µM, for inactives: max response, negative = inhibition, most hits filed as inhibitors; actives 0.93% (n = 400,000)
Target sequence (P11473 whole entry, looked up): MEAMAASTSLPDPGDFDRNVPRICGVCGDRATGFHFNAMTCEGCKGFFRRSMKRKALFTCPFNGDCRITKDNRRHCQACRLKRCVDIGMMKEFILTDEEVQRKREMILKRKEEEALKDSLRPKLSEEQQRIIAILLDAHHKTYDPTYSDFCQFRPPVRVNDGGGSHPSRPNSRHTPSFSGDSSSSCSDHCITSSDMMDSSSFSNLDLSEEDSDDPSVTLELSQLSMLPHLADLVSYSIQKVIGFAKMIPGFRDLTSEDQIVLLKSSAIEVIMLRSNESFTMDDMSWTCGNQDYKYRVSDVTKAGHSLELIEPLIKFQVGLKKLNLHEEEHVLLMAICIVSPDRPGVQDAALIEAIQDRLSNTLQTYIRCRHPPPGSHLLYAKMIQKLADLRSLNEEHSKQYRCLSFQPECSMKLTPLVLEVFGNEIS
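Measured by FP: displacement of SRC2-3 coactivator peptide from VDR by library compounds, following a two-hour ambient incubation.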
GCN5L2 inh: GCN5L2 (KAT2A) acetyltransferase inhibition | GCN5L2 HAT assay, ThioGlo1 CoA-SH fluorescence | Potency, µM (highest dose often 58.9 µM), inactives show top-dose activity change, negative = inhibition, most hits filed as inhibitors | AID 504327 | Q92830 | actives 0.21% (n = 390,000)
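GCN5L2 (20 nM) in 50mM HEPES pH 7.5, 0.1mM EDTA, 0.01% Tween-20 preincubated 15 min with compounds at room temperature. Reaction started with H3(1-25) 75uM, acetyl-CoA 70uM, ThioGlo1 50uM; CoA-thiol fluorescence (Ex340/Em540) read at 0 and 20 min.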
PLK1 PBD block: blocks phosphopeptide binding to human PLK1 polo-box domain; P53350; Plk1 PBD binding of FITC phosphopeptide, fluorescence polarization; Potency, µM, without a hit: max response, negative = inhibition, actives largely listed as inhibitors; actives 2.8% (n = 360,000); note: series mostly up to about 57 µM; nearly all actives have a fitted effect of over 65% in size
TDP1 cell CPT: growth inhibition of DT40 Tdp1-/-;hTDP1 cells with camptothecin (screen for TDP1 inhibitors) | chicken DT40 Tdp1-/-;hTDP1 cells + 20 nM CPT, ATP luminescence, 48 h | actives 12% (n = 420,000) | AID 686979 | Potency, µM (highest dose often 46.2 µM), for the others: top-dose activity change, negative = growth inhibition, usual class: inhibitors; note: nearly all actives have a fitted effect of over 55% in size
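Chicken DT40 Tdp1-/- cells complemented with human TDP1, 400 cells/well, exposed to compounds plus 20 nM camptothecin for at least 48 h at 37 C; viability read as ATP content by CellTiter-Glo luminescence.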
TDP1 cell noCPT: qHTS for Inhibitors of human tyrosyl-DNA phosphodiesterase 1 (TDP1): qHTS in cells in absence of CPT; actives 15% (n = 420,000); DT40 Tdp1-/- hTDP1 cells, no CPT, ATP luminescence, 48 h; Potency, µM (highest dose often 46.2 µM), for inactives: top-dose activity change, negative = growth inhibition, hits mostly inhibitors; AID 686978, 2013; note: nearly all actives have a fitted effect of over 55% in size
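Cells were dispensed at 400 per well, compounds added by pin tool, plates incubated ≥48 hr at 37 °C, then CellTiter-Glo added for 30 min at room temperature before luminescence reading. Line: DT40 Tdp1-/- complemented with hTDP1; camptothecin omitted.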
TDP1 inh: inhibitors of human tyrosyl-DNA phosphodiesterase TDP1. Q9NUW8. recombinant TDP1, AlphaScreen DNA substrate cleavage. Potency, µM (series often up to 130 µM), for inactives: at the highest dose activity change, negative = inhibition, usual class: inhibitors. actives 0.28% (n = 350,000). AID 485290; note: nearly all actives have a fitted effect of over 40% in size
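Here, a 5' biotin and 3' phosphotyrosine-FITC DNA oligonucleotide reports Tdp1 activity: intact substrate bridges AlphaScreen beads, while cleavage leaves a 3' phosphate and drops signal. All incubations at room temperature.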
* marks the source's active call; other numbers are inactive results; ? = inconclusive; nt = no result given. Calls come from the whole dose curve; as a rule, active = well fitted curve in the direction sought with a large enough effect; inconclusive = small, poorly fitted or top-dose-only effect, or another doubt; inactive = no such curve, though single readings can be large; an effect the other way counts as inactive or inconclusive. % is set by controls: 0 for no effect and ±100 for the full control effect; potency is the fitted concentration of half-maximal effect.

SMILES	VDR inhibitor	GCN5L2 inh	PLK1 PBD block	TDP1 cell CPT	TDP1 cell noCPT	TDP1 inh
COc1ccc2c(c1)-c1nc(NC(=O)c3ccc(OC)c(Br)c3)sc1CC2	-5.5%	-17.4%	nt	?	8.2µM*	5.1%
CC(=NNC(=S)Nc1cccc(C)c1)c1ccccn1	?	nt	?	0.0184µM*	0.0326µM*	nt
CC(C)(C)n1nnnc1C(c1cc2ccccc2o1)N(CCC#N)Cc1ccccc1 (centres undefined)	nt	nt	-2.4%	?	?	nt
O=C1CCCC2=C1C(c1ccc(Cl)cc1)n1c(s/c(=C\c3ccc4ccncc4c3)c1=O)=N2 (centres undefined)	-24.4%	1.9%	-19.5%	?	20.6µM*	1.8%
Cc1cccc(C(=O)OCC(=O)NC2CC2)c1O	-8.8%	3.7%	5.8%	-3.8%	-7.8%	0.7%
O=C(O)CCSc1ccccn1	-9.0%	-0.8%	13.4µM*	-3.8%	0.1%	2.7%
COc1ccc(OC)c(S(=O)(=O)NCCc2sc(-c3cccnc3)nc2C)c1	1.1%	-14.0%	nt	nt	nt	3.3%
CC(Sc1nc(N)cc(N)n1)C(=O)Nc1ccc(N2CCOCC2)cc1 (centres undefined)	10.0%	-3.1%	-10.2%	15.5%	9.0%	0.7%
Oc1ccc(Br)cc1CNc1ccccn1	?	-9.8%	16.8µM*	?	?	-5.5%
C=CCc1ccccc1OCCSc1nc(-c2ccccc2F)nc2cc(=O)[nH]n12	7.2%	1.5%	nt	16.4µM*	20.6µM*	?
C=CCSC1=N/C(=C\c2ccc(C(=O)O)cc2)C(=O)S1	8.5%	-2.5%	-16.4%	1.3%	-5.7%	28.2µM*
O=C(NCCCc1ccccc1)c1nn(-c2ccccc2F)nc1CO	9.6%	-2.8%	nt	?	20.6µM*	2.3%
CC(=O)N1CCc2cc(Br)cc(S(=O)(=O)N3CCC(C(=O)Nc4ccc(C(C)C)cc4)CC3)c21	?	-4.8%	nt	?	?	3.6%
CCN(CC(=O)Nc1ccc(NC(C)=O)cc1)C(=O)CCCOc1ccc(C(C)(C)C)cc1	8.8%	-3.5%	-2.5%	18.4µM*	23.1µM*	nt
O=C(Nc1c(F)cccc1F)C1CCN(C(=O)c2cccs2)CC1	-5.8%	-1.1%	-9.4%	10.2%	-12.6%	nt
O=C(NCCc1ccc(C(F)(F)F)cc1)C1CC(=O)N(c2ccc3c(c2)OCCO3)C1 (centres undefined)	15.1%	-4.1%	-12.4%	?	20.6µM*	-0.1%
Cc1nc(N2CCCCCC2)c2ccccc2n1	10.7%	-11.0%	-7.5%	?	20.6µM*	nt
CCn1c(-c2ccccc2SC)n[nH]c1=S	4.9%	-1.9%	-15.9%	14.9%	16.4µM*	2.9%
c1coc(-c2nnc3sc(C4CCCCC4)nn23)c1	-17.5%	-9.4%	10.6µM*	?	?	5.0%
O=C(CCC(=O)N1CCN(c2ccc(F)cc2)CC1)N1CCN(c2ccc(F)cc2)CC1	5.2%	-3.2%	4.8%	?	?	nt
CCc1ccccc1NC(=O)CN1CCN(C(=O)c2ccc(OCc3cn4ccccc4n3)cc2)CC1	-5.5%	1.5%	-3.8%	5.7%	-5.0%	-4.6%
CCn1cc(C(=O)NC(C)c2ccccc2)c(=O)c2cc(S(=O)(=O)N3CCc4ccccc4C3)ccc21 (centres undefined)	1.5%	-5.8%	nt	?	16.4µM*	0.0%
Cc1ccc(C2(c3ccccc3)NC(=O)N(CC(=O)NCc3ccccc3)C2=O)cc1C (centres undefined)	-3.7%	-12.2%	3.3%	?	23.1µM*	0.3%
Cc1ccc2c(c1)C1C=CCC1C(C(=O)O)N2 (centres undefined)	nt	25.1µM*	nt	nt	nt	nt
O=C(N/N=C/c1ccccc1[N+](=O)[O-])c1cccs1	-1.2%	-2.4%	-3.1%	7.9%	-13.9%	3.7%
